Screening results deposited in PubChem by several laboratories.
MITF TRPM1 inh: inhibitors of MITF-dependent TRPM1 promoter reporter, primary screen, cell-based, SK-MEL-5, single point, luciferase; SK-MEL-5 TRPM1 promoter luciferase, 24 h; inhibition, % at 12.5 µM; 330,000 compounds, 0.83% hits;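 active means mean inhibition across replicates of 60% or more, whatever share of single replicates reaches that level; inconclusive means some that reach 60%, reason not given; inactive means mean inhibition across replicates below 60%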
Peg3 prom inh-1: Peg3 promoter-driven luciferase inhibitors, primary screen, cell-based, HeLa, luciferase luminescence | 360,000 compounds, 1.7% hits | inhibition, % at 20 µM | HeLa PEG-Prom luciferase reporter, overnight;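 active means inhibition of at least 50% at 20 µM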
ABHD5-PLIN5 inh: ABHD5-PLIN5 interaction inhibitors, primary screen, cell lysate, split luciferase complementation, luminescence; inhibition, % at 4 µM; AID 602281, 2012; 360,000 compounds, 0.78% hits; Perilipin-5 (Homo sapiens) + 1-acylglycerol-3-phosphate O-acyltransferase ABHD5 (Homo …; Split G. princeps luciferase complementation, 4 h;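 active means inhibition above the mean inhibition across every tested compound plus 3 SD, cut at about 22% in these data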;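 further: 0% = DMSO only wells and the 100% control is not disclosed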
Target sequence (Q00G26 whole entry, looked up): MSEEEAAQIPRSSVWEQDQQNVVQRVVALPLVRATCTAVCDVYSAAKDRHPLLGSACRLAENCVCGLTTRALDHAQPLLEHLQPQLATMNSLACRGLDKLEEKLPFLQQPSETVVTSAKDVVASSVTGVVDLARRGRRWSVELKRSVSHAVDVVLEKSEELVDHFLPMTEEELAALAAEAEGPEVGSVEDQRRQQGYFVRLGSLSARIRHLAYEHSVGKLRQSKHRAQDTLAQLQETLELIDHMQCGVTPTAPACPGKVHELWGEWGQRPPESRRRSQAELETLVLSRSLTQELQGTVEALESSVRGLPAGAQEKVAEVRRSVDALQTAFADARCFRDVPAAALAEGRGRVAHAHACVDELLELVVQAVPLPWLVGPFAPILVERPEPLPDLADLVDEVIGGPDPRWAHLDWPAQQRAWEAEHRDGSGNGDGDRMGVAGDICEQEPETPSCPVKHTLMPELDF
Target sequence (Q8WTS1 whole entry, looked up): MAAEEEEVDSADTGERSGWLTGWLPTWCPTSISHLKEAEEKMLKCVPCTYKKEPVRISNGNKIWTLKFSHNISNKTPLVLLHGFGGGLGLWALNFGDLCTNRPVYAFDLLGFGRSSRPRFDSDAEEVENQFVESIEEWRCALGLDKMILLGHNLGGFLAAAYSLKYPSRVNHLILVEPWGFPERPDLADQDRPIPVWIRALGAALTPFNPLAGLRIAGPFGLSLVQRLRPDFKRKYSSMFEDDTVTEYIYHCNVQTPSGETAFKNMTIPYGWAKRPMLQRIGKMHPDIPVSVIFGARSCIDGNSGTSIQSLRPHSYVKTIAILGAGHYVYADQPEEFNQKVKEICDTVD
CF NFkB inh: inhibitors of PAF-induced NF-kB signaling, primary screen, cell-based, GFP fluorescence, uHTS | KKLEB NF-kB-GFP reporter, GFP fluorescence overnight | inhibition, % at 5 µM | 360,000 compounds, 0.86% hits;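 active means at least 50% inhibition at 5 µM, scaled per plate between neutral and stimulator controls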;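 further: PAF is a Pseudomonas aeruginosa culture filtrate used as stimulus; plate controls were PAF-stimulated DMSO wells for no effect and unstimulated DMSO wells for full effect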
HIF-2a block: HIF-2a reporter inhibitors, primary screen, luminescence, 786-0 RCC cells; 786-0 RCC cells HIF-2a reporter, luciferase luminescence, overnight; inhibition, % at 18.8 µM; 360,000 compounds, 0.72% hits;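 active means inhibition of the luminescence signal of 40% or more relative to plate controls, in a single-dose primary screen at 18.75 µM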
KKLEB tox: cytotoxicity in KKLEB CF airway cells, primary screen, cytotoxicity control for CF NF-kB inhibitor project, cell-based, uHTS, fluorescence assay plates | activity change (cytotoxicity), % at 5 µM | 360,000 compounds, 0.36% hits | KKLEB CF airway cells viability, ATPlite luminescence, overnight; stronger effect = lower value; cells stimulated with P. aeruginosa culture filtrate;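 active means corrected activity change at or below -50% at 5 µM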
Peg3 prom inh-2: Peg3 promoter reporter inhibitors, retest, confirmation, cell-based, HeLa, luciferase reporter, single concentration | shares compounds with Peg3 prom inh-1 | HeLa PEG-Prom luciferase reporter, luminescence, overnight | inhibition, % at 20 µM | 1,300 compounds, 84% hits | AID 602417, 2012;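 active means at 20 µM dose, 40% or more inhibition averaged across four replicates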
An asterisk follows results filed as active; ? = inconclusive; / = no result shown. Hits are enriched below; roughly 3% of the tested compounds scored in any of these assays.

SMILES	MITF TRPM1 inh	Peg3 prom inh-1	ABHD5-PLIN5 inh	CF NFkB inh	HIF-2a block	KKLEB tox	Peg3 prom inh-2
COc1ccc(/C=N/n2c(=O)[nH]c3c([nH]c4ccc(F)cc43)c2=O)cc1CN1CCCCC1	-2.5	-2.1	0.5	18.3	22.0	-32.7	/
CC(=O)NC(c1ccc(N(C)C)cc1)c1cc(Cl)c2cccnc2c1O (stereo not given)	/	59.4*	1.4	36.0	17.1	-7.6	68.4*
CC(C)CC(=NNC(=O)c1ccncc1)c1cc(Cl)ccc1O	54.8	63.6*	3.4	33.5	14.2	-8.0	73.4*
O=C(NCc1ccc2c(c1)OCO2)c1ccc(Br)cc1	-5.3	-1.3	0.0	-4.9	-8.6	-11.3	/
Cc1ccc(Cl)cc1Nc1nc(-c2sc(NC(=O)c3ccco3)nc2C)cs1	68.1*	90.3*	-16.1	-28.0	8.1	-12.6	87.6*
CCCN1CCC(N(CCc2ccccc2)Cc2ccccc2)CC1	-9.8	-4.2	-9.9	-9.6	9.0	-12.7	/
CCCn1c2ccccc2c2cnn(CC(=O)NC3CCCCC3)c(=O)c21	15.0	4.9	-7.4	-4.9	-2.1	11.1	/
Cc1cccc(CN2CCN(C3CN(Cc4cn(Cc5ccccc5)nn4)S(=O)(=O)C3)CC2)c1 (stereo not given)	/	/	-10.3	/	-2.6	/	/
C=CCn1nc([N+](=O)[O-])nc1Sc1cccc2cccnc12	43.8	53.6*	-7.8	-6.5	-8.6	7.3	25.6
COC(=O)c1ccc(-n2c(C)cc(C(=O)COC(=O)C3=COCCO3)c2C)cc1	2.3	-0.3	2.6	7.1	-1.4	-7.7	/
C[C@@H]1[C@H]2[C@@H]3CC[C@@H](C3)[C@H]2CN[C@H]1c1cn(Cc2ccccc2)c2ccccc12	-0.3	70.5*	-5.1	6.5	-6.6	-5.0	53.9*
COc1ccccc1NC(=O)COC(=O)c1ccc(N2CCCC2=O)cc1	-8.3	1.0	-1.8	-27.0	3.9	5.7	/
COc1cc(/C=C/c2ccc3cccc(O)c3n2)cc(Br)c1OC	-1.1	-175.3	-3.3	12.5	-215.0	7.9	/
COc1ccc(OC)c(-c2csc(NC(=O)Cn3[nH]c(=O)c4ccccc4c3=O)n2)c1	3.3	54.8*	-10.2	-25.9	0.1	3.5	27.9
Cc1ncc(CO)c(/C=N/Nc2ccc(C(F)(F)F)cn2)c1O	55.8	61.6*	-11.0	6.3	10.6	2.1	67.0*
Nc1ccc(CC(N)c2csc(Nc3nncc4ccccc34)n2)cc1 (stereo not given)	/	9.1	-5.4	5.3	-6.0	-3.0	/
COc1cc(C(=O)N/N=C(\c2ccccc2)c2ccccn2)cc(OC)c1OC	78.4*	107.0*	6.5	15.8	28.9	1.8	80.7*
CC(C)C(=O)NC(=S)Nc1ccccc1N1CCN(C(=O)c2ccccc2)CC1	-4.3	58.0*	-0.3	8.4	14.9	-23.4	40.3*
Cc1ccc2cc3c(N)c4c(C)ccc(C)c4nc3nc2c1	14.7	103.1*	0.7	-82.1	-14.4	-12.5	97.2*
COc1ccc(-c2cc3c(=O)n(CC(=O)NCCCN4CCN(Cc5ccccc5)CC4)ncn3n2)cc1	-16.7	-75.2	3.7	2.9	-41.1	-41.2	/
N#CCSc1nc2cc(C(=O)N3CCCC3)ccc2c(=O)n1Cc1ccccc1	20.5	26.4	0.8	19.6	22.2	-14.3	/
COc1ccc(C(=O)O/N=C(\N)c2ccccn2)cc1	80.5*	98.8*	-5.9	2.4	16.7	-6.8	91.9*
CN(C)C(=O)c1cccc(-c2cnc3c(NC=O)cc(-c4cccc(C(F)(F)F)c4)cn23)c1	/	56.6*	10.7	-1.1	8.5	-14.8	61.2*
COc1ccccc1Nc1nc(-c2sc(NC(=O)c3ccco3)nc2C)cs1	46.1	70.5*	-28.6	32.1	6.6	-2.7	58.0*
COCCn1c(C)cc(C(=O)COC(=O)c2cccc(O)c2)c1C	42.6	74.6*	4.5	-7.6	37.9	-4.1	68.3*
SMILES	MITF TRPM1 inh	Peg3 prom inh-1	ABHD5-PLIN5 inh	CF NFkB inh	HIF-2a block	KKLEB tox	Peg3 prom inh-2
Cc1ccc2[nH]c(=O)c(C3C(C#N)=C(N)Oc4c3ccc3cccnc43)cc2c1 (stereo not given)	16.6	50.3*	7.3	-22.8	9.7	7.5	48.4*
Cc1ccc(CN2CC(C(=O)N(Cc3nnc(-c4ccccc4Cl)o3)C3CC3)CC2=O)cc1 (stereo not given)	8.7	8.2	-7.8	26.1	-6.6	-1.5	/
O=C(CNC(=O)c1ccc(OC(F)F)cc1)Nc1cccc(S(=O)(=O)N2CCCC2)c1	1.3	19.4	1.4	2.3	7.2	-7.7	/
Cc1ccc(S(=O)(=O)Nc2c(C)nn(C)c2C)c(C)c1	1.6	8.0	-10.8	-8.6	15.2	13.5	/
CCOc1cccc(/C=N/NC(=S)Nc2cc(S(=O)(=O)N3CCOCC3)ccc2N2CCOCC2)c1O	44.3	52.7*	7.0	15.0	19.4	-6.0	57.0*
CCOC1=C2CN(S(=O)(=O)c3ccc(C)cc3)CC[C@@H]2N(S(=O)(=O)c2ccc(C)cc2)[C@H](c2ccccc2)C1	/	-1.4	-9.3	-4.3	15.4	-18.6	/
N/C(=N\OC(=O)c1ccc(Cl)cc1)c1ccccn1	-18.2	78.3*	0.2	-9.4	-3.5	-23.3	-6.0
CCN(CC)CCNc1cccc2sc3ccccc3c(=O)c12	/	100.8*	8.9	-12.6	4.9	-8.7	68.2*
Cc1cccc(C)c1NC(=O)C1c2ccccc2OCC(=O)N1Cc1ccccc1 (stereo not given)	/	/	-12.9	/	-11.4	/	/
COc1ccc(/C=C2\SC(=S)N(CCC(=O)N(CCO)Cc3ccccc3)C2=O)cc1OC	6.5	78.2*	4.0	23.3	12.9	-10.1	14.4
CC(C)(C)c1ccc(CC(=O)N2CCC2(C)C(=O)NS(=O)(=O)c2ccc(Cl)s2)cc1 (stereo not given)	/	8.0	-6.7	-23.1	11.9	11.7	/
COc1ccc(C(=O)NNC(=O)c2ccccn2)cc1	85.4*	104.6*	0.0	-19.3	82.6*	-17.5	95.3*
COc1ccc2nc(C)cc(SCC(=O)N/N=C/c3c(OC)ccc4ccccc34)c2c1	13.0	63.1*	-2.2	-4.9	4.4	-13.4	19.9
NC(=O)c1cc([N+](=O)[O-])ccc1NCc1ccc(N)cc1	78.9*	80.8*	-7.2	29.0	93.3*	-14.6	77.8*
CCOc1ccc(S(N)(=O)=O)cc1-c1nc2c(C(C)(C)C)nn(C)c2c(=O)[nH]1	8.9	8.3	-1.1	-2.2	11.2	-7.0	/
